Source: PubChem BioAssay AID1739 (National Center for Advancing Translational Sciences (NCATS), 2009)
Inconclusive results are not listed. Where a call stands in place of a potency, no number is given. Activity calls are given as the source filed them. Calls follow the shape of the dose curve; as a rule, active = well fitted inhibition curve with a large enough effect; inconclusive = small, poorly fitted or top-dose-only effect; inactive = flat fitted curve, though single readings scatter.

experiment: Counterscreen Assay for Enhancers of SMN2 Splice Variant Expression: Modulation of SMN1 Expression; conditions: HEK293 SMN1-luciferase reporter, luminescence, 30-36 h; series mostly up to 22.8 µM
Excerpt: NIH Chemical Genomics Center [NCGC] NIH Molecular Libraries Probe Production centers Network [MLPCN] MLPCN Grant: R03 MH084179-01 Assay Submitter (PI): Elliot Androphy NCGC Assay Overview: Spinal muscular atrophy (SMA) is caused by insufficient levels of the survival motor neuron protein SMN. The SMN locus on chromosome 5q13 contains two inverted copies of SMN called SMN1 and SMN2 which are 99% identical at the amino acid level. SMN1 is a fully functional protein and SMN2 skips exon 7 90% of the time. Skipping of exon 7 produces non-functional protein product. 10% of the SMN2 protein includes exon 7 and is fully functional. In the SMA disease state, mutations in the SMN1 locus are the cause of the disease state. Because only 10% of SMN2 is of the fully functional form, it is not sufficient to overcome the deficiency produced by the loss of the SMN1 product. A therapy that either increase the amount of SMN2 product made or to increase the inclusion of exon 7 has been proposed for the treatment of SMA. We have designed an assay to identify small molecules that can increase the amount of functional SMN2 product by appending a luciferase reporter gene after the native SMN2 gene, such that inclusion of exon 7 in the expressed product places the luciferase sequence in frame, thus generating functional luciferase enzyme. As a counterscreen for nonspecific modulators of expression, we have run compounds through a similar assay that measures expression of an SMN1-luciferase chimera.
NCGC Assay Protocol Summary: This screen utilizes a luciferase reporter gene assay, combining the promoter with the major portion of the native SMN1 cDNA (exons 1 -7, intron 8 , exon 8 fused to luciferase) stably expressed in HEK293 cells. Compounds that increase luciferase signal presumably enhance expression of the functional SMN1 splice variant. Passaging media contained DMEM w/ glutamax (+phenol red) 10% FCS, 1x pen/strep, 200 ug/ml hygro, 1x sodium pyruvate. Assay media contained DMEM w/ glutamax (-phenol red) 10% FCS, 1x pen strep, 1x pyruvate Sequence, Parameter, Value, Description (1) Cells, 5 uL, 2000 cells/well, 1536 TC treated White solid bottom plate (2) Time, 10-12 hours, 37C 5% CO2 (3) Compound, 23 nl, MLSMR Library (4) Control Compound, 23 nL, Sodium butyrate st 4.5mM (final) conc (5) Time, 30-36 hours, 37C 5% CO2 (6) Reagent, 3 ul, One Glo (TM) from Promega (7) Time, 5-15 minutes, Room temp (8) Detector, Viewlux: luminescent read, 60 second integration, high speed 2x binning Keywords: Spinal muscular atrophy, SMA, SMN2, high throughput screening, MLSMR, MLPCN, NIH Roadmap, qHTS and NCGC

Compound | Potency
FC(F)(F)c1nnc(-c2ccccc2)nc1Oc1ccccc1 | inactive
COc1ccc(-c2csc(N3CCC(C(N)=O)(N4CCCCC4)CC3)n2)cc1 | inactive
CCCCOC(C)n1cc(F)c(=O)[nH]c1=O (stereo not given) | inactive
O=C(NCc1cccs1)C(=O)NCC1OCCCN1S(=O)(=O)c1ccccc1 (stereo not given) | inactive
Cc1nnc(-c2ccccc2)[nH]c1=O | inactive
NC(=O)C1(N2CCCCC2)CCN(c2nc(-c3ccccc3)cs2)CC1 | inactive
Nc1ccccc1-c1nnn(CC(=O)N2CCCc3ccccc32)n1 | inactive
FC(F)(F)c1cccc(-c2nnc(-c3ccccc3)c(N3CCOCC3)n2)c1 | inactive
O=c1[nH]c(=O)n(C2CCCO2)cc1Br (stereo not given) | inactive
COC(=O)C1=C(C)NC(=O)/C1=C\c1cc(C)n(-c2ccccc2F)c1C | inactive
Brc1nc2ncnc(NCc3ccco3)c2[nH]1 | inactive
FC(F)(F)c1cccc(Oc2nc(-c3ccccc3)nnc2C(F)(F)F)c1 | inactive
c1ccc(-c2nnc(-c3ccccc3)c(-c3c[nH]c4ccccc34)n2)cc1 | inactive
CN1CCN(c2nc(-c3ccc(Br)cc3)nnc2-c2ccccc2)CC1 | inactive
O=C(NCCc1cn2ccsc2n1)c1cccs1 | inactive
Cn1cnc2c(NCc3ccco3)ncnc21 | inactive
Cc1[nH]c2ccccc2c1-c1nc(-c2ccc(Cl)cc2)nnc1-c1ccccc1 | inactive
Fc1ccc(Oc2nc(-c3ccccc3)nnc2C(F)(F)F)cc1 | inactive
CC(/C=C/C(=O)NO)=C\[C@@H](C)C(=O)c1ccc(N(C)C)cc1 | 7.94 µM (active)
Cc1ccc(-c2nnc(-c3ccccc3)c(N3CCOCC3)n2)cc1 | inactive

Compound | Potency
Cn1c(C(=O)NCc2cccs2)cc2oc3ccccc3c21 | 3.16 µM (active)
Clc1ccc(-c2nnc(-c3ccccc3)nc2N2CCSCC2)cc1 | inactive
OCCCNc1nc(-c2ccc(Br)cc2)nnc1-c1ccc(Cl)cc1 | inactive
CN(C)CCCN(C(=O)c1cccs1)c1nc(-c2ccccc2)cs1 | inactive
O=c1cc(N2CCN(c3cccc(Cl)c3)CC2)[nH]c(=O)n1C1CCCCC1 | inactive
Clc1ccc(-c2nnc(-c3ccc(Br)cc3)c(N3CCSCC3)n2)cc1 | inactive
CN(Cc1ccccc1)Cc1c(F)cccc1F | inactive
COc1nc(-c2ccc(Cl)cc2)nnc1C | inactive
Clc1nc(NCC2CCCO2)c2[nH]cnc2n1 (stereo not given) | inactive
OCCCNc1nc(-c2ccc(Cl)cc2)nnc1-c1ccccc1 | inactive
CCC1=Nc2ccccc2-c2nnc(SC)nc2O1 | inactive
O=C(Nc1nc(-c2ccc3ccccc3c2)cs1)C1CCN(S(=O)(=O)c2cccs2)CC1 | inactive
O=C(NCCCNCCCNC(=O)c1ccccn1)c1ccccn1 | inactive
Brc1ccc(-c2nnc(-c3ccccc3)c(N3CCSCC3)n2)cc1 | inactive
O=C(O)c1cccc(COc2ccc(CO)cc2Cl)c1 | 3.16 µM (active)
COc1ccc(CNC(=O)c2ccc(C(C)C)cc2)cc1 | inactive
COc1cccc(NC(=O)CSc2nc3ccccc3nc2N2CCOCC2)c1 | 5.01 µM (active)
Nn1c(SCC(=O)NCCC2=CCCCC2)nnc1C1CCCCC1 | inactive
CCCSc1nnc(Sc2nnnn2-c2ccccc2)s1 | 7.08 µM (active)
COc1ccc(OC)c(-c2csc(N3CCC(c4ccccc4)CC3)n2)c1 | inactive
